PubChem BioAssay AID489028 (Sanford-Burnham Center for Chemical Genomics, 2010)
Among all 10,000 compounds or so, about 5,600 (56%) were called active. The set was probably picked from earlier hits. The list is a sample of the results. Values without a mark were called inactive. Cut-off read from the data, not from the text of the source: active = inhibition above about 40%; inactive = the rest.

Target: Protein Mdm4 (Homo sapiens) + E3 ubiquitin-protein ligase Mdm2 (Homo sapiens) (UniProt O15151+Q00987)
Sequence (O15151 whole entry, looked up): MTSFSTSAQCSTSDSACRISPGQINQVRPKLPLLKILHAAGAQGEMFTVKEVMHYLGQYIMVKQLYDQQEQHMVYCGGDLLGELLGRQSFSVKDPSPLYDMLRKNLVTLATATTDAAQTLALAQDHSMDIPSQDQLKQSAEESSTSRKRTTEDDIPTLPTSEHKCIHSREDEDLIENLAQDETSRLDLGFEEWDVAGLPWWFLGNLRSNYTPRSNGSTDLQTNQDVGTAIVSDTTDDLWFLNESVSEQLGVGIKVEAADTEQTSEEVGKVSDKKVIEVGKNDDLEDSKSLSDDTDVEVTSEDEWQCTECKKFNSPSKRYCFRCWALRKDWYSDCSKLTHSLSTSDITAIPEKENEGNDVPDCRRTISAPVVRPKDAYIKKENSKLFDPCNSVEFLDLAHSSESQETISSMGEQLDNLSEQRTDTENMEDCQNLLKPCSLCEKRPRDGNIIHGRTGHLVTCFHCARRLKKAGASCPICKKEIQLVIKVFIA
Sequence (Q00987 whole entry, looked up): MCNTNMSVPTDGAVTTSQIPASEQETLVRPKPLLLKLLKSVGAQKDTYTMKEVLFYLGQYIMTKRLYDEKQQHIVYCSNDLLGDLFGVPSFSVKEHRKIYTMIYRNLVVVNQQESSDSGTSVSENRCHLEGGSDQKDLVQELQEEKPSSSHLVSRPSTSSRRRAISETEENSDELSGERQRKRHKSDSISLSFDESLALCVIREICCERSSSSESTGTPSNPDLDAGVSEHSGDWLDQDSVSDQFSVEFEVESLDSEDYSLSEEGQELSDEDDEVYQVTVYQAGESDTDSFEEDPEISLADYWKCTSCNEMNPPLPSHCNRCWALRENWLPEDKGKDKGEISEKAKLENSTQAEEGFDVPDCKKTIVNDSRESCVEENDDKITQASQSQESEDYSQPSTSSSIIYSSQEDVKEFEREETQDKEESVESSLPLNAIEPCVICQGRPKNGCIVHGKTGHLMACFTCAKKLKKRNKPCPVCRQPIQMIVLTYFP
Test: inhibition of human Mdm2/MdmX pairing – luminescence, single concentration, confirmation (AID 489028)
Settings: Mdm2-MdmX binding, luminescent assay; at 8 µM; active compounds read high

Row | Structure (SMILES) | inhibition
1 | C=CCC[C@@H](Cc1ccc(F)cc1)C(=O)O[C@H](CNC(=O)[C@H](CC=C)CC(=O)N(CCO)Cc1ccccc1)c1ccccc1 | 12.4%
2 | N#Cc1ccc(C(=O)Nc2nc(-c3cccs3)c(C(=O)C(F)(F)F)s2)cc1 | 86.9% (active)
3 | CN(NC(=O)c1ccccc1)c1nc2ccccc2nc1C(F)(F)F | 51.9% (active)
4 | COc1cccc(/C=N/Nc2cc(C)nc(-c3ccccc3O)n2)c1O | 93.8% (active)
5 | CN(c1ccc2nc3ccccc3c(=O)n2n1)C1CCCCC1 | 89.9% (active)
6 | O=C(Nc1ccc(Cl)cc1)Nc1nnc(/C=C/c2ccccc2)s1 | 81.4% (active)
7 | CC1=C/C(=N\OS(=O)(=O)c2ccccc2)C=CC1=O | 45.8% (active)
8 | CN(C)CCCN(C(=O)c1ccc(S(=O)(=O)N2CCCCCC2)cc1)c1nc2ccc(Br)cc2s1 | 21.9%
9 | c1ccc2c(c1)CSc1sccc1C2=C1CCNCC1 | 72.3% (active)
10 | COc1cccc(CNC(=O)c2nnn(CC(=O)Nc3cc(Cl)ccc3C)c2N)c1 | 62.3% (active)
11 | CCCCCCCCCCOC(=O)Cn1c(COc2ccc(C)cc2)[n+](C)c2ccccc21 | 74.3% (active)
12 | COC(=O)c1cc(NC(=O)c2nn(C)c(=O)c3ccccc23)cc(C(=O)OC)c1 | 3.8%
13 | CCCCNC(=O)C(C)N(CCN(C)C)C(=O)CCCCCN1C(=O)NC(c2ccc(Cl)cc2)C(C(=O)OCc2ccccc2)=C1C (stereo not given) | 49.5% (active)
14 | CC[C@]1(C(=O)OC)[C@H]2C(=O)N(Cc3ccccc3)C(=O)[C@H]2[C@H]2CN=C(SCc3ccc(Cl)cc3)N21 | 99.7% (active)
15 | Oc1ccccc1C1=NN(c2ccccc2)C(c2ccccc2)C1 (stereo not given) | 8.55%
16 | CCOC(=O)N1CCN(C(=O)c2ccc(S(=O)(=O)c3ccc(C)cc3)c(NC(C)=O)c2)CC1 | 8.65%
17 | COc1ccccc1N1CCN(C(=O)c2cc(=O)c3cc(C)cc(C)c3o2)CC1 | 66.8% (active)
18 | COc1cccc(-c2nnc(NC(=O)c3ccc(S(=O)(=O)N(CC(C)C)CC(C)C)cc3)o2)c1 | 52.3% (active)
19 | COc1ccccc1N1CCN(c2ncnc3sc(C)c(-c4ccccc4)c23)CC1 | 25.6%
20 | CCCCCCc1cc2cc(-c3nnc(-c4ccccc4)o3)c(=O)oc2cc1O | 0.95%
21 | CN1CCN(C2Cc3ccc(Cl)cc3Sc3ccc(F)cc32)CC1 (stereo not given) | 27.8%
22 | CC(=O)Nc1nc(C)c(-c2csc(Nc3ccc(S(N)(=O)=O)cc3)n2)s1 | 44.5% (active)
23 | C=CCN(CC=C)S(=O)(=O)c1ccc(C(=O)Nc2sc3c(c2C(N)=O)CCCCC3)cc1 | 10.8%
24 | Cc1ccc(Oc2nc(-c3ccccn3)nc3ccccc23)cc1 | 3.9%
25 | Cc1cccc(-n2ncc(Cl)c(Cl)c2=O)c1 | 87.5% (active)
